Assay results as given in ChEMBL document CHEMBL3988442, “University of Dundee, Small-Polar-MMV Screening Library” (2021).

Columns and labels:
[1] = target: T1, Aspartate--tRNA(Asp/Asn) ligase (Mycobacterium tuberculosis (strain ATCC 25618 / H37Rv)) (UniProt P9WFW3); assay: Assay for Asp RNA synthetase-1 from Mycobacterium tuberculosis; type: functional; parameters: scale not given: direction of the effect not stated beside the values; settings: 30 µM; also: in the data most compounds retested in dose-response had high values
T1 sequence (whole entry): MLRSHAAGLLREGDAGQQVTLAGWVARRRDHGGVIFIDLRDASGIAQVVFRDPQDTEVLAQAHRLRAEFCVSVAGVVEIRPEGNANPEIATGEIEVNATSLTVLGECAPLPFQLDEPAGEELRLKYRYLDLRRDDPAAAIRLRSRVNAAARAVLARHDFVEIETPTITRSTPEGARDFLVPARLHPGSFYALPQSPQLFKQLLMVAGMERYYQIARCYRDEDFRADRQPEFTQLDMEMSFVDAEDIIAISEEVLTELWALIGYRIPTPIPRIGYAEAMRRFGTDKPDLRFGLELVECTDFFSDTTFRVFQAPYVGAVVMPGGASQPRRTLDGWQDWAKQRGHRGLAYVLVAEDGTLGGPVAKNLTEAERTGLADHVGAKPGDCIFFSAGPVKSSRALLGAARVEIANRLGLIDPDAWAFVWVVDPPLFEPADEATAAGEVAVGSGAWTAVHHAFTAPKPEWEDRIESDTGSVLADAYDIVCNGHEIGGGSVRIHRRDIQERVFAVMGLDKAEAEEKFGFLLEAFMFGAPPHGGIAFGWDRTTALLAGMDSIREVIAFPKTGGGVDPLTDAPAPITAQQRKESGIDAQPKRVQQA

[2] = target: Shiga toxin 2 (Escherichia coli O157:H7) (UniProt P09385+P09386); assay: E. coli 0.157:H7 Shiga Toxin SOP - stx2 screening assay; type: functional; parameters: scale not given: direction of the effect not stated beside the values; settings: 30 µM

| SMILES | Percent Effect [1] [%] | Percent Effect [2] [%] |
| --- | --- | --- |
| CCCc1nc(C(=O)N2CCCn3nc(CCC(=O)O)cc3C2)cs1 | -2.6 | 15.5 |
| COc1ccc(NC(=O)C(c2cccc(F)c2)N2CCOCC2)cc1 (configuration not stated) | 5.63 | -8.77 |
| CC(C)C(=O)N1CCCC(c2cc(C(F)F)n3ncnc3n2)C1 (configuration not stated) | 1.92 | -11.7 |
| Cc1ccc(C(=O)N2CCC3(CCN(C(=O)c4cccnc4)C3)CC2)o1 | 5.85 | -10.6 |
| Cn1cc(CN2CC3(CCN(C(=O)c4ccoc4)C3)C2)cn1 | -2.07 | -8.68 |
| COCCNC(=O)[C@H]1C[C@@H]2CCN(c3nncs3)C[C@H]2O1 | 1.82 | -18.8 |
| CCOc1ccc(NC(=O)c2cnc(N3CCCC3)nc2C)cc1 | -4.56 | -10.5 |
| CCOCCCn1c(NC(=O)c2cnn(C)c2)nc2ccccc21 | -2.49 | 22.6 |
| Cc1ccc(OCCC(=O)NC2CCc3nc(C)cn3C2)cc1 (configuration not stated) | 3.86 | -17.6 |
| Cc1cc(OCC(=O)N2CCCC(c3ccn[nH]3)C2)no1 (configuration not stated) | -5.07 | 2.75 |
| Cc1cc(NC(=O)C(C)N2CCCN(c3nccs3)CC2)on1 (configuration not stated) | -2.75 | 4.75 |
| Cc1ccc2c(c1)CN(C(=O)C1CCCCC1)C(CN(C)C)CO2 (configuration not stated) | 1.26 | 2.56 |
| CCc1cnc(CN(C(C)=O)C2CCN(CCc3cnn(C)c3)C2)o1 (configuration not stated) | -5.68 | 20.4 |
| CCC(CC)c1cc(C(=O)N2CCCC(n3cncn3)C2)on1 (configuration not stated) | -5.51 | -2.33 |
| CS(=O)(=O)N1CCC(C(=O)NC(Cc2ccsc2)c2nccs2)CC1 (configuration not stated) | -5.91 | 16.3 |
| Cc1cnn(CCNCC(=O)NCCOc2ccccc2)c1 | -2.67 | 18.2 |
| Cc1nc(CCC(=O)NC2CCC2)cc(C2CCNCC2)n1 | 1.96 | -6.49 |
| CN1CCN(Cc2nnc(C3CCN(CC4CC4)CC3)n2C)CC1 | -0.891 | 2.65 |
| CCC1=N[C@@]2(CC[C@@H]3CN(C(=O)NCC(C)C)C[C@@H]32)C(=O)N1CC(C)C | 4.11 | -9.55 |
| CC(C)n1cnc2c1C(C(=O)NCCC#N)N(Cc1ccccc1)CC2 (configuration not stated) | -1.11 | -31.8 |
| Cc1nc2c(c(C)c1CC(=O)NCc1cccc(C#N)c1)c(=O)[nH]n2C | 0.634 | 25.4 |
| O=C1OCCN1CCc1nc(-c2cc3c4c(c2)CC(=O)N4CCC3)cs1 | 1.61 | 9.08 |
| CCO[C@H]1CO[C@@]2(CCCN(Cc3nc(C)cs3)C2)C1 | -4.51 | -13.5 |
| CCc1ncc2c(n1)CN(CC(=O)NCCOc1ccccc1)CC2 | 2.89 | 23.5 |
| Cn1cc(CCNC(=O)NC2CCS(=O)(=O)C2)cn1 (configuration not stated) | 2.01 | -8.38 |
| O=S(=O)(CCNCc1ccc2c(c1)CCO2)N1CCOCC1 | 0.97 | -25.2 |

| SMILES | Percent Effect [1] [%] | Percent Effect [2] [%] |
| --- | --- | --- |
| COc1ccc(C)cc1C(C)NC(=O)NCCCn1cncn1 (configuration not stated) | 2.78 | -12.9 |
| CC(O)CN1CCN(C(=O)c2cc3ccccc3c(=O)[nH]2)CC1 (configuration not stated) | 0.869 | -10.8 |
| CC(NC(=O)N1CCN(c2ccc(Cl)cc2)CC1)C(=O)N1CCSCC1 (configuration not stated) | -5.11 | 11.9 |
| CCC(=O)N(C)CC(=O)Nc1ccc(Br)cn1 | -3.04 | -18.8 |
| CC(=O)N1CCCC(Cc2cncc(Br)c2)CC1 (configuration not stated) | -0.223 | -11 |
| Cc1cnn(CC2CCCN2C(=O)c2ccc3[nH]nnc3c2)c1 (configuration not stated) | -3.83 | -49.7 |
| CCOCC(O)CN1CCN(C(=O)CC(C)C)CC1 (configuration not stated) | -2.19 | 18.6 |
| Cc1ccccc1CN1CCN(CC(=O)Nc2cccnc2)CC1 | -2.08 | 17 |
| O[C@H]1[C@H](n2cc(-c3cccnc3)nn2)c2ccccc2C12CCNCC2 | -2.48 | 7.64 |
| CC(=O)N1CCC(Cc2cnc(-c3c(C)n[nH]c3C)cn2)C1 (configuration not stated) | -11.6 | -7.52 |
| COc1cccc(CN(C)Cc2cccc(C#N)c2)c1OC | -1.23 | 14.1 |
| Cc1nc(CN2CCCC(CCNS(C)(=O)=O)C2)c[nH]1 (configuration not stated) | -4.89 | 13 |
| Cc1cnn(CC2CCCN2Cc2ncc(-c3ccccc3)o2)c1 (configuration not stated) | 4.6 | 25.3 |
| CCn1ccnc1CN1CCN(CC(O)Cn2cccn2)CC1 (configuration not stated) | -1.83 | -31.5 |
| O=C(C1CCC1)N1CCCC1c1nnc2n1CCCCC2 (configuration not stated) | -0.296 | -16 |
| CC(CCc1ccco1)NC(=O)Nc1cc(C(F)(F)F)c[nH]c1=O (configuration not stated) | 0.141 | 36.5 |
| CNc1cncc(C2CCCN2C(=O)c2ccc3oc(=O)n(C)c3c2)n1 (configuration not stated) | 5.14 | 3.86 |
| Cc1cc(NC(=O)CCN2CCCC2Cn2cncn2)no1 (configuration not stated) | -2.02 | -32.1 |
| CC(NC(=O)NCc1ccoc1)c1ccc2c(c1)CCC(=O)N2 (configuration not stated) | -9.2 | -43.2 |
| CN1CCN(c2cc(CNC(=O)c3ccc(=O)[nH]n3)ccn2)CC1 | -0.544 | -57.8 |
| CCCc1cc(=O)[nH]c2nnc(SCC(=O)NCc3ccc(C)cc3)n12 | -7.99 | 2.17 |
| c1ccc(Cn2cc(CNCC3CCCN3c3cccnn3)cn2)cc1 (configuration not stated) | 8.82 | 22.8 |
| Cc1cccc(-c2[nH]ncc2CNCC2CCN(CC(C)O)CC2)c1 (configuration not stated) | 4.15 | 20.1 |
| Cn1ccnc1CN1CCN(CC(O)c2cccc(F)c2)CC1 (configuration not stated) | 1.53 | 14 |
| O=C1CC(c2ccncc2)C2(CCN(C(=O)c3ccc[nH]3)CC2)N1 (configuration not stated) | -0.81 | -8.09 |
| Cc1ccc(C(=O)NC(C)CN2CCCC2=O)c(=O)[nH]1 (configuration not stated) | -2.42 | -3.66 |

| SMILES | Percent Effect [1] [%] | Percent Effect [2] [%] |
| --- | --- | --- |
| COc1ccc(OCc2nc(C(=O)N3CC(O)C3)co2)cc1 | -0.0558 | -45.4 |
| O=C(CSc1ncccn1)N1C[C@H]2CC[C@@H]1CN(Cc1ccncc1)C2 | 3.45 | -26.2 |
| CCN1CCN(CC(C)(O)c2cccc(C(F)(F)F)c2)CC1 (configuration not stated) | 3.38 | 6.41 |
| CC(C1CC1)N(C(=O)NCCCn1nc2ccccn2c1=O)C1CC1 (configuration not stated) | 1.26 | -15.6 |
| CC1CCCN(C(=O)CCc2cccnc2)C1 (configuration not stated) | -4.28 | -0.0678 |
| CC(OCC1CC1)C(=O)N1CCCN(Cc2cnn(C)c2)CC1 (configuration not stated) | 1.41 | -83.1 |
| CCC(CC)C(=O)N1CCC2(C1)CN(c1ccccc1)C(=O)CN2C (configuration not stated) | -4.01 | -3.77 |
| O=C(Cc1ccc2c(c1)OCCO2)NC1CCN(CC(F)F)CC1 | -1.24 | 11 |
| Cn1cc(CN2CCCn3cnc(CN4CCCC4=O)c3C2)cn1 | 2.39 | -3.11 |
| O=C(CCc1ccc(=O)[nH]n1)N1CCCC(COc2ccc(F)cc2)C1 (configuration not stated) | 3.84 | 6.15 |
| Cc1ncccc1Oc1nccnc1C1CCN(C(C)C)CC1 | -4.09 | -1.37 |
| Cc1cc(NC(=O)NCC(C)O)n(C)n1 (configuration not stated) | -2.68 | -5.14 |
| O=C(CC1CC1)NCc1cn2c(n1)CN(CC1CC1)CC2 | 4.87 | -4.42 |
| CC(C)C1CN(C(=O)c2nccnc2N)CCS1 (configuration not stated) | 13 | -15.2 |
| CCNC(=O)N(C)Cc1ccc(SC)c(OC)c1 | 4.58 | 0.0534 |
| CN(C)C(=O)N1C[C@@H]2CC[C@H](C1)N(C(=O)CCCn1cncn1)C2 | 1.35 | 4.19 |
| CC(C)(NCC(=O)NCCC#N)c1ccc2c(c1)OCCO2 | 11.1 | 14.2 |
| CN(CC(N)=O)S(=O)(=O)c1ccc(F)cc1Cl | -2.44 | -10.3 |
| Cn1cc(CN2C[C@@H]3COC[C@]3(COc3ccc(C#N)cn3)C2)cn1 | 3.33 | -7.69 |
| Cc1cccc(CN2C(=O)CC[C@@H]3[C@H]2CCN3Cc2ccc(C)s2)n1 | 7.52 | -11.3 |
| CC1CCN(S(=O)(=O)c2cccn(CC(=O)NC3CCCC3)c2=O)CC1 | -2.16 | 1.09 |
| Cc1ncc(-c2ccnc(N3CCCCCC3)n2)c(-c2cccnc2)n1 | 7.25 | -25.4 |
| Cc1nnc(CCNC2CCN(c3ncnc4c(C)csc34)CC2)s1 | 0.208 | -65.7 |
| c1csc(CN2CCn3c(Cn4cncn4)cnc3C2)n1 | -1.25 | -17.5 |
| CCN1CCCC(CNC(=O)C2(c3cccc(Cl)c3)CC2)C1 (configuration not stated) | 4.29 | -31.2 |
| COc1ncccc1C(=O)N1CCN(C(=O)Cc2ccccn2)CC1 | 4.26 | -53.3 |

| SMILES | Percent Effect [1] [%] | Percent Effect [2] [%] |
| --- | --- | --- |
| CNc1nc(C(=O)N2CCCC(c3nccn3CC3CCC3)C2)cs1 (configuration not stated) | 10.9 | 2.21 |
| O=C(Nc1cccc(N2CCCC2)c1)C1CCCN1c1nccs1 (configuration not stated) | 1.21 | -4.67 |
| CCc1nc(C2CCCN2CC(=O)Nc2c(C)n[nH]c2C)no1 (configuration not stated) | -2.31 | 2.91 |
| CCOCCCNC(=O)c1ccccc1S(C)(=O)=O | -2.28 | 0.226 |
| CC(C)c1noc(CN2CCN(C(=O)c3ccccc3F)CC2)n1 | -2.91 | 12.1 |
| Cn1cnc2c1C(COCc1cccnc1)N(Cc1ccccn1)CC2 (configuration not stated) | 2.65 | -18.6 |
| CN(Cc1ccncc1)C(=O)Nc1cnn(CC2CCCO2)c1 (configuration not stated) | 2.49 | -5.44 |
| O=C(CCc1ccsc1)N1CCC(Cc2ccc(CO)cc2)C1 (configuration not stated) | 0.501 | -19.1 |
| Cc1nc(C)n(CC2CN(Cc3cccc4c3OCCO4)CCO2)n1 (configuration not stated) | -4.36 | 23.8 |
| Cc1cnn(CCNCc2csc(-c3ccc4c(c3)OCO4)n2)c1 | 1.41 | 23.7 |
| Cc1ccc(SCC2CNc3nc4ccccc4c(=O)n32)c(C)c1 (configuration not stated) | 0.0228 | 9.77 |
| CCN(CC)C(=O)c1ccc(-c2ccsc2)nc1C | -1.17 | -6.7 |
| Cc1cnn(CCNCC(O)COc2ccc(C#N)cc2)c1 (configuration not stated) | 1.2 | -30.5 |
| COCCN1CCC2(CC1)CN(C(=O)N(C)C)c1ccc(C)cc12 | 0.0764 | -2.72 |
| CCC1=N[C@@]2(CC[C@@H]3CN(Cc4ccc(Cl)cc4)C[C@@H]32)C(=O)N1 | 0.626 | 3.7 |
| CN(C)C(=O)N1CCc2c(nnn2C)C1COCc1ccccc1 (configuration not stated) | 1.92 | -16.6 |
| Fc1cccc(N2C[C@H]3CCN(c4cccnc4)C[C@H]3C2)c1 | 6.15 | -16.5 |
| OCCN1CCN(Cc2coc(-c3ccc(Cl)cc3)n2)CC1 | 4.16 | 3.75 |
| Cn1cc(CN2CCCC3(CCN(Cc4cccnc4)C3=O)C2)cn1 (configuration not stated) | -1.18 | -7.77 |
| Cc1ccc(CCC(=O)N2CCCC(n3cncn3)C2)c(C)c1 (configuration not stated) | -4.98 | 10.1 |
| CC(C(=O)NCc1ccnc(N(C)C)c1)n1cncn1 (configuration not stated) | 0.0335 | -9.74 |
| O=C(COCC1CC1)N1CCCC(n2ccnc2)C1 (configuration not stated) | 0.946 | -26.2 |
| COc1ccc(C2=CCN(C(=O)C3CCCN(C(N)=O)C3)CC2)cc1 (configuration not stated) | 1.94 | 26.5 |
